High-throughput results as filed in PubChem.
MBD2 DNA inh – inhibitors of human MBD2 binding to methylated oligonucleotide. TR-FRET. inhibition, % at 4.4 µM. AID 686964. hit rate 0.31% among 370,000; in the data active = inhibition above about 13%
UHRF1 binding – UHRF1 methyl-DNA binding inhibition | hit rate 0.75% among 370,000 | Q96T88 | UHRF1 binding to methylated oligo, TR-FRET | inhibition, % at 4.4 µM | AID 687016; in the data active = inhibition above about 21%;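 note: UHRF1 SRA domain binding a hemimethylated CpG hairpin DNA probe; 0% = median of test compound wells and 100% = reference inhibitor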
Target sequence (Q96T88 whole entry, looked up, the tested form may be a part): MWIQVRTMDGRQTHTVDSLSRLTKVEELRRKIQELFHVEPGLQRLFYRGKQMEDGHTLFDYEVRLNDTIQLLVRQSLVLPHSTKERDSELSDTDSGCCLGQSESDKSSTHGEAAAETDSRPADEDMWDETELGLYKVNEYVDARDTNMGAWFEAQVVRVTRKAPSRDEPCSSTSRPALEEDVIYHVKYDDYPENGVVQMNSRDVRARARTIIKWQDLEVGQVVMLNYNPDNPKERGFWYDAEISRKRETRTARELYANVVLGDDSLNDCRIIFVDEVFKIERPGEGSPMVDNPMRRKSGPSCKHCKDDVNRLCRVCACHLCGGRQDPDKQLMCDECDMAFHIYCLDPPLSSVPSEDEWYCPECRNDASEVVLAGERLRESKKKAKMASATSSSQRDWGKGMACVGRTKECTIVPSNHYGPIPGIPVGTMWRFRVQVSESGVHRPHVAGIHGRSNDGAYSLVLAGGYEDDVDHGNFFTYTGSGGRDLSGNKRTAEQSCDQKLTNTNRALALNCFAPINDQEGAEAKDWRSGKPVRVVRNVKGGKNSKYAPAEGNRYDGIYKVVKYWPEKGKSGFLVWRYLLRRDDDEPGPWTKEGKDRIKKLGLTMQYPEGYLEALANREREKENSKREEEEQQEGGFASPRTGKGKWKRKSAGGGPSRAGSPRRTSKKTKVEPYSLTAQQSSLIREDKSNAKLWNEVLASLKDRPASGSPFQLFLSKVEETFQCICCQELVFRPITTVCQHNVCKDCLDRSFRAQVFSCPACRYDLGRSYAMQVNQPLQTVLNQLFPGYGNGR
PLCg1 inh – PLC-gamma1 (human) inhibition, primary screen | P19174 | purified PLC-gamma1, fluorogenic substrate, fluorescence | inhibition, % at 12.2 µM | hit rate 0.84% among 370,000; in the data active = inhibition above about 9.5%
PLC-beta3 inh – inhibitors of human phospholipase C beta3 | Purified PLC-beta3, fluorogenic substrate, fluorescence | inhibition, % at 12.2 µM | hit rate 0.18% among 370,000 | AID 720704;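 note: 0% = median of compound wells on plate and 100% = full blocker control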
LEDGF integ inh – blocks HIV-1 LEDGF/p75-dependent DNA integration; AID 743269; inhibition, % at 3.7 µM; TR-FRET IN-LEDGF/p75 DNA integration, Eu/Cy5; hit rate 0.64% among 370,000;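 active = inhibition above the screen-wide mean plus 3 SD, cut at about 13% in these data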;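 note: signal is the Cy5 over europium emission ratio at 671 and 618 nm; 0% = plate median of compound wells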
PLCg1 ctr – inhibits human PLC-gamma1 in PLC-beta3 counter-screen; shares compounds with PLCg1 inh; purified PLC-gamma1, fluorogenic substrate, fluorescence; inhibition, % at 12.3 µM; hit rate 3.1% among 3,300; in the data active = inhibition above about 9.5%
PLCbeta3 conf – human PLC-beta3 inhibition, confirmation. hit rate 1% among 3,300. purified PLC-beta3, fluorogenic substrate fluorescence. AID 743261. inhibition, % at 12.3 µM. shares compounds with PLCg1 inh
* hit, by the source's call; · = no result given. Compounds with a hit are over-represented: about 2.3% of the library has one in this group of screens. Cut-off read from the data, not from the text of the source, unless noted: active = inhibition above about 11%; inactive = the rest.

SMILES | MBD2 DNA inh | UHRF1 binding | PLCg1 inh | PLC-beta3 inh | LEDGF integ inh | PLCg1 ctr | PLCbeta3 conf
CC(C)n1nnnc1C1(C)CCCCC(=O)N1Cc1cccc(C(F)(F)F)c1 (configuration not stated) | 3.3 | 1.9 | 2.3 | 3.7 | 3.7 | · | ·
CCC(C)NS(=O)(=O)c1ccc2[nH]c(=O)oc2c1 (configuration not stated) | -4.4 | -2.1 | -0.8 | 3.9 | -1.4 | · | ·
COc1ccc(N2C(=O)C3C4C=CC(c5ccccc5)(C3C2=O)C2C(=O)N(c3ccc(OC)cc3)C(=O)C42)cc1 (configuration not stated) | 0.6 | -0.4 | -1.6 | 0.1 | 0.0 | · | ·
COC(=O)[C@]12C[C@H](CC(=O)N3CCCC3)C(=O)N(Cc3cccc4ccccc34)C1=C[C@H](C1CCCC1)O[C@@H]2C | -6.1 | -1.3 | 4.2 | 3.0 | 1.4 | · | ·
O=C1CCN(Cc2ccc(O)cc2)CCN1[C@H](CO)c1ccccc1 | -3.9 | -0.9 | 9.7* | 3.8 | -1.6 | -1.9 | -0.9
Cc1cc(C)cc(C(=O)OCCN2CCN(C3CN(Cc4cn(Cc5ccc([N+](=O)[O-])cc5)nn4)S(=O)(=O)C3)CC2)c1 (configuration not stated) | 13.0 | 9.1 | -4.3 | -5.5 | -0.5 | · | ·
CCOC(=O)C1CCCN(C(=O)C2CCC(CNS(=O)(=O)c3ccc(NC(C)=O)cc3)CC2)C1 (configuration not stated) | 7.3 | 0.5 | 3.4 | 3.6 | 1.8 | · | ·
O=S(=O)(N[C@@H]1CCCC[C@H]1N1CCOCC1)c1ccc(Cl)cc1 | -4.6 | 0.2 | 2.4 | 1.6 | 1.2 | · | ·
C=CCC[C@H](Cc1ccc(F)cc1)C(=O)OC[C@@H](Cc1c[nH]c2ccccc12)NC(=O)[C@@H](CC=C)CC(=O)N[C@@H](CO)Cc1ccccc1 | 4.7 | 4.6 | 1.1 | 5.3 | -1.3 | · | ·
COC(=O)C[C@H]1CC[C@H]2[C@H](COc3ccc(NS(=O)(=O)c4ccccc4C)cc3C(=O)N2C)O1 | 2.6 | -1.3 | 0.7 | 1.2 | -4.7 | · | ·
O=C(OCC#CCSc1nnc(-c2ccccc2Cl)o1)c1ccc(F)cc1 | 0.7 | -1.3 | -1.9 | -2.6 | 1.3 | · | ·
COc1ccc(OC)c(NC(=O)CC2SC(=Nc3ccc(F)cc3)N(CCC3=CCCCC3)C2=O)c1 (configuration not stated) | -3.9 | -2.3 | 11.0* | 4.2 | 3.1 | 1.2 | -3.9
O=C(Nc1nnc(CCN2CCCCC2)s1)c1ccccc1 | 2.0 | -0.4 | -1.5 | -4.3 | 2.8 | · | ·
CN1C2=N[C@H](c3ccccc3)CC(=O)N2/C(=C\c2ccccc2)C1Cc1ccccc1 (some centres not stated) | 1.7 | -3.7 | -7.3 | -9.9 | -0.2 | · | ·
CC(C)(C)OC(=O)NCc1ccc(CNC(=O)c2[nH]cnc2C(=O)N[C@@H](Cc2ccccc2)C(=O)OC(C)(C)C)cc1 | 0.5 | -0.9 | 9.5* | 8.1 | 0.3 | -3.0 | 0.7
CCOC(=O)c1csc(NNC=O)n1 | -1.5 | -0.4 | 0.8 | 11.2* | -1.0 | -5.6 | -1.4
CCCNC(=O)C[C@H]1CC[C@H]2[C@@H](COc3ccc(NC(=O)c4cncs4)cc3C(=O)N2C)O1 | 10.0 | 4.3 | 12.4* | 11.1* | 3.2 | 16.0* | 17.9*
CN(CC(O)CN)CC(O)CN1CCCCC1 (configuration not stated) | -2.6 | -1.7 | 9.6* | 1.9 | 2.3 | -4.2 | -2.1
CCN(CC)CCNC(=O)C1(O)c2cc(Br)ccc2NC(=O)N1c1ccc(Cl)cc1 (configuration not stated) | -5.2 | 1.6 | 11.8* | 6.8 | 4.7 | -4.7 | -2.3
O=S(=O)(c1ccccc1F)N1CCc2ccccc2C1 | 1.9 | 1.1 | 3.8 | 1.9 | 1.8 | · | ·
C=CCn1c(SCC(=O)Nc2ccccc2-c2ccccc2)nnc1-c1ccc(Cl)cc1 | 3.1 | 3.7 | 10.2* | -7.4 | 3.4 | -7.0 | -4.1
CCCCOCCCNC(=O)C[C@H]1C[C@@]2(C(=O)OC)C(=C[C@H](C(C)(C)C)O[C@@H]2C)N(Cc2ccco2)C1=O | 1.0 | 0.6 | -0.9 | 4.1 | 3.5 | · | ·
O=c1oc2ccc(NS(=O)(=O)c3cccc4cccnc34)cc2s1 | -6.3 | 1.8 | 10.3* | -3.5 | 5.5 | 0.1 | -0.6
CCOC(=O)CCCCCC(=O)Nc1ccc2c(c1)C(=O)N([C@H](C)CO)C[C@@H](C)[C@@H](CN(C)C(=O)CCC(F)(F)F)OCCCC[C@H](C)O2 | -6.2 | 2.7 | 12.2* | 4.6 | 4.8 | -10.9 | -3.0
COCOc1cccc(CN2CCC2(C)C(=O)Nc2ccc(C)cc2)c1 (configuration not stated) | -3.5 | 3.4 | 12.9* | 0.3 | 4.2 | -7.1 | -5.3
SMILES | MBD2 DNA inh | UHRF1 binding | PLCg1 inh | PLC-beta3 inh | LEDGF integ inh | PLCg1 ctr | PLCbeta3 conf
C=CCN1[C@H](C)COc2cc(N3CCSCC3)ccc2S1(=O)=O | 4.2 | -0.2 | 0.7 | 3.3 | 3.0 | · | ·
C=CCCC(=O)N1CCCC(Cc2cccc(Cl)c2)(C(=O)OCC)C1 (configuration not stated) | -2.5 | 0.3 | 11.6* | 1.6 | -2.2 | -2.7 | -6.8
COC(=O)c1cc(-c2ccc(C)cc2)n[nH]1 | 0.2 | 2.1 | 10.2* | 3.7 | 2.4 | -6.3 | -3.5
COc1ccc(/C=N/Nc2nnc(Cc3ccc(OC)c(OC)c3)c(=O)[nH]2)cc1 | -5.1 | 4.4 | 13.8* | 8.7 | -0.2 | -1.4 | -4.1
COc1ccc(-c2csc3nc(-c4ccc(C)cc4)oc(=O)c23)cc1OC | -5.5 | -0.7 | -3.6 | -7.4 | 2.4 | · | ·
CCc1cccc2c1NC1(CCCC1)CC2C (configuration not stated) | 1.8 | -0.3 | 10.3* | 4.4 | 0.8 | 3.9 | -4.1
COc1cccc(-c2nnc3sc(-c4ccc(Br)o4)nn23)c1 | -5.2 | -1.1 | -7.5 | -3.1 | -1.4 | · | ·
CCOC(=O)C1(C)CCN1C(=O)c1ccc(C)cc1 (configuration not stated) | -5.8 | 1.1 | 9.8* | 16.2* | 0.3 | -2.2 | 1.8
COc1ccc(Nc2nc(OC)nc(OC)n2)cc1 | 1.5 | -0.8 | 0.3 | -4.2 | 1.8 | · | ·
O=C(c1ccccc1)N1CCN(c2ccc([N+](=O)[O-])c(NCc3cccnc3)c2)CC1 | -4.7 | -7.3 | 9.7* | 0.0 | 2.0 | -1.1 | -0.3
COc1ccc(C(=O)COC(=O)CCC(=O)c2cccs2)cc1 | -0.8 | -0.5 | 1.9 | 2.0 | 2.9 | · | ·
O=C(O)/C=C/C(=O)NCCc1ccccc1 | -4.9 | 8.3 | 10.1* | 4.3 | 3.8 | -2.2 | 1.8
O=C(CSc1nnc(-c2cnccn2)n1-c1ccccc1)c1ccccc1Br | -1.7 | -1.3 | -5.0 | 1.6 | -1.8 | · | ·
C[C@H]1CNC(=O)C(=O)N1C[C@H](Cc1ccc(O)cc1)NC(=O)CC12CC3CC(CC(C3)C1)C2 | -3.6 | 2.2 | 4.6 | 11.9* | 0.8 | -5.8 | 2.1
O=C(CC(=O)NN=C1CCCCCC1)NCc1cccnc1 | -5.2 | 1.7 | 10.4* | 6.1 | -3.2 | 1.3 | 1.3
CCCc1[nH]n(-c2nc3ccccc3s2)c(=O)c1C=NCCCOC | -3.6 | 2.4 | 11.2* | -1.8 | 10.9 | -5.1 | -1.9
Cc1ccccc1Cn1c(=O)c2c(nc3n2CCN3Cc2ccco2)n(C)c1=O | 1.3 | 3.8 | 10.6* | 7.2 | 0.0 | -2.6 | 0.5
